Inconclusive results are not listed. The call rests on the fitted dose curve; in most records, active means well fitted curve in either direction with a large enough effect (not every such curve was filed as active); inconclusive means small, poorly fitted or top-dose-only effect, or another doubt; inactive means flat fitted curve, though single readings scatter.
Experiment: Stat Signaling Pathway (AID 446);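 further: ME-180 cervical cancer cells given 40 pM IL-6 alongside compound; SIE-controlled beta-lactamase reporter measured as 460/530 nm FRET emission ratio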
Details: ME-180 (cervical carcinoma) SIE beta-lactamase reporter, IL-6 stimulated, 5 h; at 17.2 µM (top of the series) unless noted
Procedure, shortened: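 IL-6/STAT signaling read in ME-180 cells via an SIE beta-lactamase reporter. Stimulus was 40 pM IL-6 (its AC50) for 5 hrs, so both activation and inhibition register.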
On the % scale 0 is the no-effect control and ±100 the full control effect.

activity, negative = inhibition, inactive:
Cc1ccc(C(=O)C2=C(O)C(=O)N(c3ncccn3)C2c2cccc(Cl)c2)o1 (stereo not given) -7.64%
COc1ccc(C2N3CC4(C)CN2CC(C)(C3)C4O)cc1OC (stereo not given) 15.4%
CCOc1ccc2nc(SCC(=O)Nc3ncccn3)[nH]c2c1 -2.35%
COc1ccccc1N1CCN(C2CCN(C(=O)c3cc(OC)c(OC)c(OC)c3)CC2)CC1 10.4%
CCOc1nc(Oc2cccc(C(=O)O)c2)nc(Oc2cccc(C(=O)O)c2)n1 8.24%
CCCCOC(=O)CSC1=C(C#N)C(c2ccccc2OC)C(C#N)C(=O)N1 (stereo not given) -14%
CC12CCC(=O)N1c1c(sc3nc(N4CCOCC4)c4c(c13)CCCC4)C(=O)N2 (stereo not given) -5.31%
Fc1cnc(N2CCOCC2)nc1NCc1ccccc1 -8.43%
CC1(C)CC(=O)C2=C(C1)OC(N)=C(C#N)C2C1C=CCCC1 (stereo not given) -5.68%
CCC(C(=O)Nc1nccs1)(C(F)(F)F)C(F)(F)F -9.76%
COC(=O)CC1=C(C(=O)OC)C(c2cccc(OCC(N)=O)c2)C(C#N)=C(N)O1 (stereo not given) 6.6%
CSc1nnc2n(C3CCCCC3)c(=O)c3c4c(sc3n12)CCCC4 14.1%
CCOC(=O)C1=C(C)N=C2SC(C)C(=O)N2C1c1cccc(F)c1 (stereo not given) 1.84%
COc1ccccc1NC(=O)c1c(C)cc(=O)oc1C 0.453%
O=C(CCC1CCCC1)N1CCC(N2CCN(c3ccccc3)CC2)CC1 9.85%

Source: PubChem BioAssay (NCATS)
